Values without a mark were called inactive. Entries that show only a call come without a potency. Activity calls are given as the source filed them. Calls come from the whole dose curve.
The compounds below were run against Muscarinic acetylcholine receptor M1 (Homo sapiens) (UniProt P11229) (assay: Cholinergic receptor muscarinic 1 (CHRM1) small molecule agonists, cell-based qHTS assay (AID 1963589; note: nearly all actives have a fitted effect of over 35% in size)). Details: CHRM1-CHO cells, agonist mode, calcium flux fluorescence; series mostly up to 76.8 µM.
Chain of Muscarinic acetylcholine receptor M1 (Homo sapiens) (P11229 whole entry, looked up): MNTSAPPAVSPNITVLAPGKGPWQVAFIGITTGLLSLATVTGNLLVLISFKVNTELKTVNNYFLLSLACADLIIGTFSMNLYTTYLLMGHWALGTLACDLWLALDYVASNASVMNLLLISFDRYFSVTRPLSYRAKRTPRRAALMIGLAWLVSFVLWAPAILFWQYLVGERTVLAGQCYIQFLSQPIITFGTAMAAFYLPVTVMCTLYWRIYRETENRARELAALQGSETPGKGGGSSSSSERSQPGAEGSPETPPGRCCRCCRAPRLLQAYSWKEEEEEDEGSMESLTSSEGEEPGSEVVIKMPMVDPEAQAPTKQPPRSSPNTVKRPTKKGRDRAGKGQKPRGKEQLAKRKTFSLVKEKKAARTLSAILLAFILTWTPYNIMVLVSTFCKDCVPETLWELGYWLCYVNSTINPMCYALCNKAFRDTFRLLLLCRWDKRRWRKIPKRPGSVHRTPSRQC
Source text: National Center for Advancing Translational Sciences [NCATS]
Division of Preclinical Innovation [DPI]
U.S. Environmental Protection Agency [EPA]
National Institutes of Environmental Health Sciences [NIEHS]
National Toxicology Program [NTP]
U.S. Food and Drug Administration [FDA]
The CHRM1 is a muscarinic receptor. This receptor plays a crucial role in learning and memory processes and has long been identified as a promising therapeutic target for the improvement of cognitive decline in Alzheimer's disease (AD). The CHRM1-CHO cell line stably expressing human muscarinic acetylcholine receptor M1 (CHRM1) can be used for screening agonists and antagonists of interactions between CHRM1 and its ligands. The CHRM1-CHO Calcium Flux Assay is a homogeneous fluorescence-based assay for detecting the intracellular calcium level using FDSS kinetic plate reader system.
CHRM1-CHO cells were dispensed at 1000 cells/3uL/well in 1536-well black-clear bottom plates using a Multidrop Dispenser. After the assay plates were incubated at a 37 C/5% CO2 incubator for 18 h, 3 uL of Dye Loading Buffer was transferred to the assay plate by a Flying Reagent Dispenser. The assay plates were incubated at 37 C for 1h. For agonist mode, 23 nL of compounds dissolved in DMSO, positive controls or DMSO only was transferred to the assay plate by a pin tool. […] Each test compound was measured at 15 concentrations in three independent runs.
With `CCOc1ccc([N+](=O)[O-])cc1` the Potency was “inactive”. In the case of `Cc1cnc(NS(=O)(=O)c2ccc(N)cc2)nc1`, the Potency was “inactive”. In the case of `CN=C(N)NC(=O)Nc1c(C)cccc1C`, the Potency was “inactive”. With `CCCCCCCCCCn1cc[n+](CCCCCCCCCC)c1C` the Potency was “inactive”. For `O=C(O)c1cccc(Cl)n1`, the Potency was “inactive”. `CC(C)C(=O)OCC(C)(C)C(O)C(C)C` (stereo not given) was tested, and the Potency was “inactive”. For `Cc1ccc(-n2[nH]c(C)c(N=Nc3cccc(-c4cccc(C(=O)O)c4)c3O)c2=O)cc1C`, the Potency was “inactive”. For `CCCCCCCC/C=C/C(=O)O`, the Potency was “inactive”. In the case of `COC(=O)C(C)(C)C`, the Potency was “inactive”. `Cc1ccc(C(=O)Oc2ccc(C(O)CNC(C)(C)C)cc2OC(=O)c2ccc(C)cc2)cc1` (stereo not given) was tested, and the Potency was “inactive”. With `O=C(OOC(=O)c1ccccc1)c1ccccc1` the Potency was “inactive”. With `CC(C)(C)c1cc(CCC(=O)NCCCCCCNC(=O)CCc2cc(C(C)(C)C)c(O)c(C(C)(C)C)c2)cc(C(C)(C)C)c1O` the Potency was “inactive”. For `CCOC(=O)c1c(N)sc2c1CCN(Cc1ccccc1)C2`, the Potency was “inactive”. `O=C(CCCl)NCCc1ccccc1` was tested, and the Potency was “inactive”. `O=C(CCN1CCC(c2ccccc2)C1)c1ccc2c(c1)OCCO2` (stereo not given) was tested, and the Potency was “inactive”. In the case of `CCOC(=O)CC`, the Potency was “inactive”. `CCCCCCCCCCCCOC(=O)c1ccc(O)cc1` was tested, and the Potency was “inactive”. For `Cc1cccc(C)c1C`, the Potency was “inactive”. For `Cc1cccc2nccnc12`, the Potency was “inactive”. `C/C=C/C(=O)OCC(C)C` was tested, and the Potency was “inactive”. `O=C(O)c1ccc2c(c1)nc(C(=O)NC1CCN(C3CC3)CC1)n2Cc1cc(-c2ccc(Cl)s2)on1` gave an activation of -0.218% [at 15.8 µM]. With `Cc1c(C(=O)NCCO)[n+](=O)c2ccccc2n1[O-]` the Potency was “inactive”. For `CCCCCCCCCCCCCc1ccccc1`, the Potency was “inactive”. With `O=C(O)C[C@H](O)C[C@H](O)/C=C/c1c(C2CC2)nc2ccccc2c1-c1ccc(F)cc1` the activation was -0.297% [at 15.8 µM]. For `CCCC(C)C(=O)OCC` (stereo not given), the Potency was “inactive”. In the case of `Cc1ccco1`, the Potency was “inactive”. For `CO[Si](C)(OC)c1ccccc1`, the Potency was “inactive”. With `CC(C)=CC1CC(C)CCO1` (stereo not given) the Potency was “inactive”. `O=C(Nc1ccc([N+](=O)[O-])cc1)Nc1ccc([N+](=O)[O-])cc1` was tested, and the Potency was “inactive”. With `Nc1nc(CC(=O)O)cs1` the Potency was “inactive”. `CCCCCCCCCCCCSC` was tested, and the Potency was “inactive”. In the case of `COc1ccccc1NC(=O)c1cc2ccccc2cc1O`, the Potency was “inactive”. `CCN(CC)C(C)CN1c2ccccc2Sc2ccccc21` (stereo not given) was tested, and the Potency was “inactive”. For `Cc1ccc(/C=N/n2c(-c3ccccc3)csc2=S)cc1`, the Potency was “inactive”. `CCCCCCCCCCCCCOP(=O)(O)O` was tested, and the Potency was “inactive”. With `COc1ccc(-c2cc(C(F)F)nn2-c2ccc(S(N)(=O)=O)cc2)cc1F` the Potency was “inactive”. For `Oc1cccc2[nH]ccc12`, the Potency was “inactive”. In the case of `CCCCCCCCCCCCCCCCOS(=O)(=O)O`, the Potency was “inactive”. With `Cn1c(=O)cc(Oc2ccc(F)cc2F)c2cnc(NCC(C)(C)O)nc21` the Potency was “inactive”. In the case of `C#CC(C)N(C)C(=O)Nc1ccc(Cl)cc1` (stereo not given), the Potency was “inactive”.

Reference: PubChem BioAssay (Tox21)
